# An excerpt weighted towards active compounds, which were near 4.8% of everything screened.
# Calb FLC – C. albicans growth modulation with fluconazole. C. albicans CaCi-2 (fluconazole-resistant clinical isolate) + fluconazole, Alamar Blue growth, 48 h. growth inhibition, % (no concentration beside the values). hit rate 0.57% among 300,000. AID 1979;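 active = growth inhibition above about 58% in most replicates, limit read from the data, passing the limit was not always enough; inconclusive = exactly half the replicates above a set limit; inactive = most replicates below a set limit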;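 also: all wells also contain fluconazole at 8 µg/ml as a sub-toxic cotreatment; 0% = median of DMSO wells and 100% = median of geldanamycin control wells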
# CSC inhib – blocks cancer stem cells | cancer stem cell-like cells viability, luminescence | hit rate 1.1% among 300,000 | inhibition, % at 7.5 µM; in the data active = inhibition above about 75%; inconclusive = no clear call, values can overlap the other calls; tested in HMLE shEcad cells
# Beta apoptosis – beta cell apoptosis inhibition. INS-1E cytokine-induced death, ATP luminescence, 48 h; percent of positive-control rescue, neutral wells zero. protection from apoptosis, % (no concentration beside the values). hit rate 0.8% among 300,000. AID 435005;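 active = Every replicate reaches about 75%, or at least half do and their mean reaches it too, limit read from the data; inconclusive = At least half of replicates reach the limit but their mean does not; inactive = Under half of replicates reach the limit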;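 also: 0% = cytokine-treated negative control wells and 100% = positive control rescue; higher means more ATP so stronger rescue from cytokine killing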
# Mdm2-MdmX inh – human Mdm2/MdmX binding inhibition; hit rate 3% among 330,000; O15151+Q00987; AID 485346; inhibition, % at 8 µM; SaOS-2 split-luciferase Mdm2/MdmX complementation, luminescence;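 active = inhibition of at least 50% at 8 µM in the primary screen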
# Target sequence (O15151 whole entry, looked up): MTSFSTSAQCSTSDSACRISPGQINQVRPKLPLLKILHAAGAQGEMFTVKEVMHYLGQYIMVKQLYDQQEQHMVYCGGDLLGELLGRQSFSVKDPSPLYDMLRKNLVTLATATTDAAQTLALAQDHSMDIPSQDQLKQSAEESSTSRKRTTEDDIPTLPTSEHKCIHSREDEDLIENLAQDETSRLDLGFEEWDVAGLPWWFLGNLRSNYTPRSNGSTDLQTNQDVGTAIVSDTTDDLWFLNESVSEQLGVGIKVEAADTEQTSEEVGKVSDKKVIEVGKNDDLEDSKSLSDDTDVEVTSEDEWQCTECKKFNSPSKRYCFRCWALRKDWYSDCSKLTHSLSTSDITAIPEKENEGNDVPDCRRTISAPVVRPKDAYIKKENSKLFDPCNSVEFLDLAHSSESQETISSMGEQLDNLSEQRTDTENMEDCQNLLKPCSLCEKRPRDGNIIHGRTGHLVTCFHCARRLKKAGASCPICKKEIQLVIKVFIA
# Target sequence (Q00987 whole entry, looked up): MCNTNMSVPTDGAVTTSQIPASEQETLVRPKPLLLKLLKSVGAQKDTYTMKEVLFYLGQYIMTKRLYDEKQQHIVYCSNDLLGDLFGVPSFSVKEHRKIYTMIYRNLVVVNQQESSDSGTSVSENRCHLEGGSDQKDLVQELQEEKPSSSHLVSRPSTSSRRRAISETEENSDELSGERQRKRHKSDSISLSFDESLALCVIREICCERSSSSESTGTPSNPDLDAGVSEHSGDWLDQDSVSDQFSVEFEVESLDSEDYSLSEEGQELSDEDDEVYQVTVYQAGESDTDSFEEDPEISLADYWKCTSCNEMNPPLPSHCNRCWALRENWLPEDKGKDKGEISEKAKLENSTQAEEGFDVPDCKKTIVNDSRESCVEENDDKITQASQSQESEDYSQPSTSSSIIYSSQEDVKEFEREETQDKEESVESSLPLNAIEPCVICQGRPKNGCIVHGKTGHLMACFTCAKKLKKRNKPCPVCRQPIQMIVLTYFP
# MPTP inh – inhibitors of mitochondrial permeability transition pore | isolated mouse mitochondria, Ca2+ swelling absorbance, 30 min | hit rate 1.4% among 360,000 | inhibition, % at 10 µM;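 active = inhibition of 50% or more, scaled per plate between neutral and stimulator controls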;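 also: 0% = DMSO wells given calcium and 100% = 1 mM EGTA wells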
# Mdm2 MdmX conf – confirmation of human Mdm2/MdmX interaction inhibitors | shares compounds with Mdm2-MdmX inh | Mdm2-MdmX binding, luminescent assay | inhibition, % at 8 µM | hit rate 55% among 10,000 | AID 489028; in the data active = inhibition above about 40%
# Full FLuc ctr – counter-screen for Mdm2/MdmX inhibitors: full-length luciferase | hit rate 77% among 6,200 | inhibition, % at 8 µM | shares compounds with Mdm2-MdmX inh | AID 504607 | SaOS-2 full-length luciferase counterscreen, luminescence;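 active = mean inhibition at 8 µM reaching about 37%, which flags the compound as non-specific, limit read from the data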;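 also: p53-null SaOS-2 cells with luciferase driven by a doxycycline-inducible promoter; compound on cells about two nights before reading with doxycycline added after day one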
# The depositor's hits bear a star; u = inconclusive; x = not tested or not shown.
SMILES,Calb FLC,CSC inhib,Beta apoptosis,Mdm2-MdmX inh,MPTP inh,Mdm2 MdmX conf,Full FLuc ctr
Cc1ccnc2c1ccc1cccnc12,x,x,x,84*,1,86*,23
COc1ccc(-n2nc3c(N4CCC(C(=O)NCCc5ccco5)CC4)nnc(C)c3c2C)cc1,-5,-19,2,45,-2,x,x
CC(Oc1ccc(Cl)cc1)C(=O)N(C)CC(=O)Nc1ccc(N2CCOCC2)cc1 (stereo not drawn),-9,-8,-5,7,-1,x,x
Cc1sc2nc(CN(C(=O)c3cccs3)C3CCCC3)[nH]c(=O)c2c1C,3,14,2,3,-2,x,x
O=C1COc2ccc(S(=O)(=O)N3CCCC3)cc2N1,-2,-5,0,10,0,x,x
Cc1ccc(OCC(=O)N(Cc2nnc(-c3ccccc3Cl)o2)C2CC2)cc1C,x,6,0,7,2,x,x
COc1ccc(/C=C2/Sc3ccc(C(=O)NCCCN4CCOCC4)cc3NC2=O)cc1OC,16,7,x,76*,0,19,x
CC(=O)NC(c1ccccc1)c1nc(-c2csc3ccccc23)cs1 (stereo not drawn),x,x,x,x,-1,x,x
N#Cc1ccccc1NC(=O)c1ccccc1OCC(=O)Nc1ccc2c(c1)oc1ccccc12,-2,11,5,62*,8,11,x
NC(N)=N/N=C/c1ccc(OCc2ccccc2)c(OCc2ccccc2)c1,28,2,9,96*,2,67*,65*
COc1ccc(OC)c(N(CC(=O)N2CCOCC2)S(C)(=O)=O)c1,6,-16,1,-11,0,x,x
COc1ccc(C(CNC(=O)c2ccc(S(=O)(=O)N3CCCC3)cc2)N(C)C)cc1OC (stereo not drawn),-7,x,-8,-12,2,x,x
CCCNC(=O)C1(C)CCCN(Cc2ccccc2N(C)C)C1 (stereo not drawn),x,x,x,x,-1,x,x
CCC(=O)Nc1ccc(Nc2nc(C)c([N+](=O)[O-])c(Nc3ccc(NC(=O)CC)cc3)n2)cc1,-3,9,x,64*,0,74*,80*
CCOC(=O)Nc1csnn1,0,x,x,-5,0,x,x
COc1ccc(CCNc2cc(N3CCN(C(=O)c4ccccc4F)CC3)ccc2[N+](=O)[O-])cc1OC,-2,23,104*,53*,40,35,79*
CCN1CCN(CCCOc2ccc(-c3ccccc3)cc2)CC1,-20,125*,19,-26,x,x,x
CCCOc1ccc(-c2nc(SCc3ccccc3)[nH]c(=O)c2C#N)cc1OC,43,55,1,2,2,x,x
COC(=O)C1=C(C(=O)OC)[C@@H]2N(Cc3ccccc3)c3ccccc3[C@@]23C[C@@H](C(=O)OC)N(C(=O)CC(C)C)C3=N1,9,22,12,4,0,x,x
COc1ccc([N+](=O)[O-])c(S(=O)(=O)c2ccccc2)n1,-19,45,94*,99*,3,98*,52*
Cc1ccc(/C(N)=N/OC(=O)c2ccco2)cc1,31,-5,6,-95,0,x,x
O=C(c1ccccc1)C(CCC(CN1CCOCC1)C(=O)c1ccccc1)CN1CCOCC1 (stereo not drawn),10,31,95*,95*,1,65*,51*
CC(C)(C)c1ccc(C(=O)N2CCC2(C)C(=O)NCc2cccs2)cc1 (stereo not drawn),x,x,x,x,0,x,x
O=C1/C(=C/c2ccccc2[N+](=O)[O-])COc2ccccc21,u,-27,-11,98*,-3,45*,3
COc1ccc(OC)c(/C=N/NC(=O)c2[nH]ncc2Br)c1,-8,6,0,-9,2,x,x
SMILES,Calb FLC,CSC inhib,Beta apoptosis,Mdm2-MdmX inh,MPTP inh,Mdm2 MdmX conf,Full FLuc ctr
CC1Cc2ccccc2N1C(=O)CSc1nc2c(c(=O)n(C)c(=O)n2C)n1Cc1ccc(F)cc1 (stereo not drawn),-4,9,17,72*,1,47*,71*
COc1ccc(CCNC(=O)c2ccccc2NC(=O)CN2CCN(c3ccccc3O)CC2)cc1,x,x,x,54*,-2,45*,97*
CCn1c(CC(=O)Nc2ccc(C)c(Cl)c2)nnc1SCc1ccc(Cl)c(Cl)c1,5,-8,-2,-7,4,x,x
C=CCNC(=S)N/N=C(\C)c1ccccn1,115*,114*,93*,91*,-1,64*,32
O=C1C2C3C=CC(C3=C(c3ccccc3)c3ccccc3)C2C(=O)N1Cc1ccccc1 (stereo not drawn),-1,19,7,79*,-3,-3,x
O=C(c1ccc(Cn2c(=O)[nH]c3ccccc3c2=O)cc1)N1CCN(c2ccc(Cl)cc2)CC1,41,17,24,65*,1,34,x
Cc1cc(NC(=O)c2c(F)cccc2Cl)n(-c2nc3ccccc3[nH]2)n1,109*,-11,33,68*,2,32,x
O=C(CSc1ccc(F)cc1)Nc1ccccc1Br,-2,-4,-5,-7,0,x,x
NC(=O)[C@@H]1CC2(CC(c3cccc(NC(=O)CC(c4ccccc4)c4ccccc4)c3)=NO2)CN1C(=O)c1ccc(Cl)cc1 (stereo partly drawn),13,37,3,52*,1,33,x
COc1cc(C(=O)Nc2ccc(Oc3ncnc4sc(-c5ccccc5)cc34)cc2)cc(OC)c1OC,11,x,4,53*,1,28,x
CCN1CCN(c2ccc(Cl)cc2NC(=O)c2ccc(-n3nc(C)cc3C)cc2)CC1,x,x,3,47,0,x,x
Oc1ccccc1CNc1ccc(Br)cn1,2,7,-11,78*,-1,68*,29
O=C(CCl)Nc1ccccc1Sc1ccc(Cl)cc1,-2,42,-16,79*,6,71*,55*
CC(=O)Nc1ccc2ccccc2c1,-3,-8,0,6,-1,x,x
O=C(NCCc1ccc(Cl)cc1)C1CCC(CNc2nc(=S)[nH]c3ccccc23)CC1 (stereo not drawn),-2,47,60,67*,-1,35,61*
COCCCC1CCN(C(=O)C2CCC(=O)N(Cc3ccccc3F)C2)CC1 (stereo not drawn),-36,-10,0,16,0,x,x
N/C(=N\OC(=O)c1ccc2ccccc2c1)c1ccccn1,18,3,-1,70*,-2,49*,111*
COc1ccc(Nc2cc(C)c3c(O)cccc3n2)cc1,1,33,2,19,36,x,x
Cc1cccc(C(=O)Nc2ccc(N3CCN(S(C)(=O)=O)CC3)cc2)c1,19,-6,-2,-3,0,x,x

# Compound activity from PubChem BioAssay.
